# Rows were chosen to be rich in hits. Some 2.4% of all compounds tested hit in one or more screens of this group.
# D2 PAM-1: human D2 receptor positive allosteric modulation; DiscoveRx D2 beta-arrestin cells, luminescence, 90 min; 100% = 57 uM dopamine signal; potentiation, % (no concentration beside the values); AID 624464; P14416; 360,000 tested, 0.23% active; in the data active means potentiation above about 50%; inconclusive means mostly about 30% to 49%
# Target sequence (P14416 whole entry, looked up): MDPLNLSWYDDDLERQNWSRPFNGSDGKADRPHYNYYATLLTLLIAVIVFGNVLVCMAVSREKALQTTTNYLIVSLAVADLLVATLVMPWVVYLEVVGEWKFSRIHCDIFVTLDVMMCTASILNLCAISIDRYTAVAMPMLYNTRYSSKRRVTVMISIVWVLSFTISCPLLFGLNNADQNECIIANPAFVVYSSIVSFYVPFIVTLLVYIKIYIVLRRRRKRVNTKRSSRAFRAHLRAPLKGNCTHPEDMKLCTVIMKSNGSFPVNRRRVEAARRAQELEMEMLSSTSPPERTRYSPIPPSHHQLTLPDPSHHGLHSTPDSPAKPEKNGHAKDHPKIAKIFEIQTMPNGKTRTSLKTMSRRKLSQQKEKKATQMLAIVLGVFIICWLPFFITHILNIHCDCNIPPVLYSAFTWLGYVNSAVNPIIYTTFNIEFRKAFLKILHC
#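 D2 cells co-treated with compound plus 50 nM dopamine (EC20) for 90 min at 37 deg C to detect potentiation. Beta-arrestin recruitment was read as enzyme-fragment luminescence after 1 h at ambient temperature. Full response was set by 57 uM dopamine.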
# D2 antagonist: D2 dopamine receptor (human) antagonism | 340,000 tested, 2% active | inhibition, % at 10 µM | HEK293 TREx D2 cells, calcium flux, dopamine EC80; in the data active means inhibition above about 30%; inactive means below that, where a call was filed; further: 0% is about no effect
#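 Overnight-induced (tetracycline, 30 C) HEK293 T-REx cells carrying force-coupled D2 receive a no-wash calcium dye, then compound, then EC80 dopamine at 180 s; signals are read kinetically throughout.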
# D2 PAM-2: positive allosteric modulators of human D2 dopamine receptor. 340,000 tested, 0.34% active. potentiation, % at 10 µM. AID 485347. HEK293 T-REx D2, calcium flux, EC20 dopamine potentiation;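 active means potentiation over 3 SD above the plate norm, cut at about 30% in these data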; further: 0% is about no effect
#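 Tetracycline-induced HEK293 T-REx cells force-coupled to calcium signalling expressed D2; compounds were pin-added after a 10 s baseline, read kinetically 180 s, then an EC20 dopamine challenge followed with a further 180 s calcium read.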
# D2 ag-1: activates the human D2 dopamine receptor. HEK293 T-REx D2 cells, calcium flux agonist mode. activation, % at 2 µM. 340,000 tested, 0.53% active. AID 485358;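 active means activation over 3 SD above normal in the single-dose calcium agonist read, cut at about 30% in these data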; further: 0% is about no effect
#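 Tetracycline-induced HEK293 Trex cells with D2 receptor force-coupled to calcium signaling, plated overnight at 30 C and loaded with no-wash calcium dye. Calcium flux read kinetically for 180 s after compound addition; responses flag agonists.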
# D2 ag-2: activates the human D2 dopamine receptor. P14416. 360,000 tested, 0.084% active. activation, % (concentration not given with the values). DiscoveRx PathHunter D2 beta-arrestin, luminescence, 90 min; 100% = 57 uM dopamine signal; in the data active means activation above about 40%; inconclusive means between about 15% and that limit
#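 DiscoveRx PathHunter D2 beta-arrestin cells (2,100/well) attached overnight, then compound-stimulated 90 min at 37 C in HBSS/10 mM HEPES/0.1% Tween-20 buffer; beta-galactosidase complementation read by luminescence after 1 h at ambient temperature. Dopamine 57 uM final (EC100) as control.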
# * hit, by the source's call; ? = inconclusive; · = not tested or not shown.
SMILES,D2 PAM-1,D2 antagonist,D2 PAM-2,D2 ag-1,D2 ag-2
O=C(NC(CO)C(O)c1ccc([N+](=O)[O-])cc1)C(Cl)Cl (stereo not given),-4.8,51.9*,-16.2,2.4,4.2
Cc1ccc(C(C)C)c(OCCCN2CCc3ccccc3C2)c1,-72.2,30.5*,-29.4,-0.3,-3.2
CCOc1ccc(NC(=O)CSc2nnc(C3CC3)n2C2CC2)cc1,1.8,42.8*,3.8,0.1,-6.6
COc1cc(NS(=O)(=O)c2cc3[nH]c(=O)[nH]c3cc2C)cc(OC)c1OC,·,·,13.1,·,·
COc1ccc(-c2[nH]ncc2CN2CCCC(C(=O)c3ccc(OC)cc3OC)C2)cc1 (stereo not given),-15.1,0.6,-14.7,-0.4,-3.9
Nc1nc2c(ncn2[C@@H]2O[C@H](CNCc3cnc(N4CCOCC4)s3)[C@@H](O)[C@H]2O)c(=O)[nH]1,-7.4,·,·,·,-2.4
Cc1c(NS(=O)(=O)c2ccccc2)cc(Cl)c(O)c1C,61.9*,-6.3,·,3.0,?
Cn1c(SCC(=O)NC2CCCCC2)nnc1C(F)(F)F,-5.5,·,·,·,-2.0
O=C(Nc1cccc([N+](=O)[O-])c1)NN1CCCCCC1,-11.7,·,·,·,-3.1
CC(C)(C)c1ccc(OC(=O)N2CCOCC2)cc1,-3.3,31.9*,-4.9,-0.2,2.8
NC(=O)CC(NC(=O)c1cccc(Br)c1)c1ccc(NCC2CC2)c([N+](=O)[O-])c1 (stereo not given),-10.8,37.7*,-8.9,0.2,-3.1
CCOC(=O)Cn1c(=O)c2c(nc(N3CCOCC3)n2C)n(C)c1=O,-3.1,38.7*,1.2,0.4,0.4
COc1cc(C2N(c3ccccc3)CCN2c2ccccc2)ccc1OC(C)=O,6.0,-23.6,14.7,0.0,-3.6
COc1ccc(NS(=O)(=O)c2cc(Br)cc3c2N(C(C)=O)CC3)cc1,-12.6,62.8*,-33.9,0.5,-17.9
Oc1ccc(NCc2ccccc2OCc2ccccc2)cc1,96.8*,-2.0,-13.7,-0.1,?
COC(=O)CCN1CCC(c2cc(-c3cccc(C(F)(F)F)c3)n[nH]2)CC1,-9.6,-26.8,-8.5,1.1,-3.4
COc1ccc(CCNCCC(c2ccccc2)c2ccccc2)cc1OC,-46.0,·,·,·,-5.2
Cc1ccccc1CC(=O)N1CCN(C(=O)c2ccco2)CC1,-10.0,6.3,5.7,0.0,-1.9
CC(C)(C)CN1CCN(Cc2cccnc2)CC1CCO (stereo not given),-7.1,·,2.1,·,-4.0
CCOCCCNC(=O)C(c1ccc(OC)cc1)N(Cc1ccc2c(c1)OCO2)C(=O)c1ccccc1O (stereo not given),-8.3,14.6,22.2,0.7,0.7
CC(=O)c1ccc(OCCCC(=O)Nc2cc(S(=O)(=O)N(C)C)ccc2C)cc1,-30.9,19.4,-17.1,1.4,-4.1
CCCCOc1ccccc1N1CCN(CCCN2C(=O)C3CCCN3C2=O)CC1 (stereo not given),3.7,76.2*,-23.7,0.8,-2.5
CCNc1nc(NC(C)C)nc(NS(=O)(=O)c2ccc(C)cc2)n1,-2.3,4.9,-0.8,-1.7,1.2
COc1ccc(/C=C/C(=O)Nc2ccccc2C(=O)O)cc1,8.7,33.7*,-0.9,4.4,1.4
COc1ccc(-c2c(-c3ccccc3)c(C(=O)C(=O)NCCCN(C)C)n3ccc4cc(OC)c(OC)cc4c23)cc1OC,-15.8,48.3*,-23.7,0.4,-2.5
SMILES,D2 PAM-1,D2 antagonist,D2 PAM-2,D2 ag-1,D2 ag-2
CCc1ccc(NC(=O)CN(c2ccc(C)cc2)S(=O)(=O)c2cccs2)cc1,·,·,-5.3,-0.8,·
O=C(CC(=O)Nc1ccc(F)cc1F)Nc1ccc(F)cc1F,-4.6,22.7,-6.4,-1.7,-0.9
CCOC(=O)N1CCN(Cc2nc3cc([N+](=O)[O-])ccc3n2CC)CC1,3.3,36.7*,-6.6,-1.1,2.4
Cc1cc(NS(=O)(=O)c2ccccc2)c(C)c(Cl)c1O,61.3*,0.3,-2.7,0.3,10.0
Cc1ccc(OCc2cc(=O)n3cc(C)sc3n2)c(NC(=O)c2ccco2)c1,·,·,-2.9,-0.2,·
Cc1ccc(Cl)c(OCCN2CCCC(C)C2)c1 (stereo not given),-26.6,53.1*,-19.2,2.6,-1.5
CCCOc1ccc(NC(=O)CC2C(=O)N(c3cccc(OC)c3)C(=O)N2Cc2cccs2)cc1 (stereo not given),·,·,-3.4,·,·
COc1ccc(C(=O)c2sc3nc(C)cc(-c4cccs4)c3c2N)cc1,-4.0,12.3,8.2,-1.1,1.7
COc1ccc(Nc2nc(N)nc(N)c2S(=O)(=O)c2ccccc2)cc1,·,·,-2.7,-0.4,·
Cc1ccc(OCCCCN2CCc3ccccc3C2)c(C)c1,-8.0,75.9*,-24.7,1.2,-0.4
O=C(NCCc1ccccc1Cl)c1ccc2c(c1)nc1n2CCOC1,·,·,15.0,0.4,·
CCn1c(SCC(=O)Nc2cc(C)on2)nc2sc(C)c(C)c2c1=O,·,35.5*,-2.4,0.6,·
COc1ccccc1Nc1nc(-c2sc(NC(=O)c3ccccc3)nc2C)cs1,-7.7,9.2,-2.2,0.6,-2.2
COc1ccccc1N1CCN(C(=O)c2ccc(CS(=O)(=O)c3ccccc3OC)o2)CC1,-20.7,0.6,47.0*,-1.9,2.0
CCN1CCN(CC(O)COCc2ccccc2)CC1 (stereo not given),-6.9,-5.2,2.3,0.6,-1.9
O=C(CCc1ccc(Oc2cc([N+](=O)[O-])cc([N+](=O)[O-])c2)cc1)Nc1cccc(Cl)c1,64.0*,-5.6,-3.3,-1.0,?
COc1ccc(C)cc1NC(=O)CN1CCN(c2ccccc2F)CC1,-13.7,-9.4,-25.0,0.4,-0.2
CN(C)CCCN1c2ccccc2Sc2ccccc21,-35.1,·,·,·,-9.6
COC(=O)c1ccccc1-c1c2ccc(=N)cc-2oc2cc(N)ccc12,-15.0,76.9*,-19.7,96.6*,-15.6
CCCN(CCC)C(=O)CSc1ncccc1C(=O)O,-16.9,3.5,-18.8,37.6*,-0.5
COc1ccc(CN2CCCC(C(=O)c3ccc(SC)cc3)C2)cc1Cn1cccn1 (stereo not given),-3.1,32.7*,-18.4,0.6,-3.0
CCc1ccc2oc(-c3ccc(C)c(NC(=O)Cc4ccccc4)c3)nc2c1,·,·,-3.5,-0.6,·
O=C(NNC(=O)c1ccc([N+](=O)[O-])cc1)c1ccc(NS(=O)(=O)c2cccs2)cc1,-14.0,·,·,·,-5.9
Cc1ccc2nc(NCCC(=O)O)nc(-c3ccccc3)c2c1,-1.1,-7.3,31.3*,4.4,-3.4
O=C(ONC1=NCCCCC1)c1c(F)cccc1F,65.1*,12.8,1.0,-0.1,?
N#CC1=C(N)S[C@H](C(=O)C23CC4CC(CC(C4)C2)C3)[C@H]1c1ccncc1,14.1,3.7,30.5*,0.6,5.1

# High-throughput results (PubChem)
